High-throughput results: PubChem, Broad Institute
C diff HTS – C. difficile growth inhibition. Clostridium difficile clinical isolate growth, OD600, 24 h; hits give low values. growth activity, negative = inhibition, % at 16 µg/mL (by protocol). 0.25% of 86,000 active. AID 1259249;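 active means mean growth activity at or below -80% and every replicate also at or below -80%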;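 further: 0% = DMSO wells and -100% = levofloxacin 16 µg/mL wells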
Pf Dd2 growth – blocks growth of Plasmodium falciparum Dd2 parasites; P. falciparum Dd2 growth, SYBR Green, 72 h; hits give low values; activity change, % at 10 µM; 2.3% of 94,000 active; AID 1159554; in the data active means activity change below about -80%
Starred values were filed as active, the others as inactive; ? = inconclusive; · = no result given. In the library only some 2.4% were active in any assay of this set; here they are far more common.

SMILES	C diff HTS	Pf Dd2 growth
NCC[C@@H]1CC[C@@H](NC(=O)C2CCCCC2)[C@@H](CO)O1	0.7	16.0
C[C@@H]1CN([C@@H](C)CO)S(=O)(=O)c2ccc(C#CCN(C)C)cc2O[C@H]1CN(C)CC1CCCC1	5.8	-82.6*
C[C@H]1CN([C@@H](C)CO)C(=O)c2ccccc2-c2ccccc2CO[C@H]1CN(C)Cc1ccc(Oc2ccccc2)cc1	21.7	-86.7*
COCC(=O)N1CC2(C1)CN(Cc1cccc(OC)c1)[C@@H](CO)c1[nH]c3cc(OC)ccc3c12	1.3	?
C[C@H](CO)N1C[C@H](C)[C@H](CN(C)CC2CC2)Oc2ncc(-c3ccc(F)cc3)cc2C1=O	·	-31.7
COc1ccc(S(=O)(=O)N(C)C[C@@H]2Oc3ccc(NC(=O)NC4CCCCC4)cc3CC(=O)N([C@@H](C)CO)C[C@H]2C)cc1	-6.6	-69.9
C[C@@H]1CN([C@@H](C)CO)C(=O)Cc2cc(NS(=O)(=O)c3ccc(F)cc3)ccc2O[C@H]1CN(C)S(=O)(=O)c1ccccc1	-10.8	-27.6
COc1ccc(NC(=O)N(C)C[C@@H]2Oc3ccc(N(C)C)cc3C(=O)N([C@@H](C)CO)C[C@H]2C)cc1	2.4	11.1
C[C@H]1CN([C@@H](C)CO)C(=O)Cc2cc(NC(=O)Cc3ccccc3)ccc2O[C@@H]1CN(C)Cc1ccc2c(c1)OCO2	-4.2	-43.8
CC(C)[C@H](C)NC(=O)N(C)C[C@@H]1OCc2ccccc2-c2ccccc2C(=O)N([C@@H](C)CO)C[C@H]1C	4.2	23.8
CO[C@H]1CN(C)C(=O)c2cc(NC(=O)Nc3ccc(Cl)cc3)ccc2OC[C@@H](C)NC[C@@H]1C	-0.2	-37.7
COc1ccc(C#Cc2cccc(-c3nc(C(=O)O)cc4c3[C@H](CCO)N(S(=O)C(C)(C)C)C4)c2)cc1OC (stereo partly drawn)	-3.9	·
COc1ccc(NC(=O)Nc2ccc3c(c2)CC(=O)N([C@@H](C)CO)C[C@@H](C)[C@@H](CN(C)Cc2ccncc2)O3)cc1	3.6	-16.0
C[C@@H]1CN([C@@H](C)CO)C(=O)c2c(c3ccccc3n2C)-c2ccccc2CO[C@@H]1CN(C)Cc1ccccc1C(F)(F)F	17.8	-86.9*
COc1ccc(S(=O)(=O)Nc2ccc3c(c2)C(=O)N([C@@H](C)CO)C[C@@H](C)[C@@H](CN(C)Cc2ccc(Cl)c(Cl)c2)OCCCC[C@@H](C)O3)cc1	51.6	-67.8
C[C@H]1CCCCO[C@H](CN(C)Cc2ccc(C(F)(F)F)cc2)[C@@H](C)CN([C@@H](C)CO)C(=O)c2cc(NC(=O)CCCN(C)C)ccc2O1	-0.2	-85.8*
C[C@@H]1CN([C@@H](C)CO)C(=O)c2cc(C3=CCCCC3)cnc2O[C@@H]1CN(C)C(=O)NC1CCCC1	6.2	14.8
CCC(=O)N1CCC2(CC1)CN(Cc1cc(F)ccc1F)[C@@H](CO)c1[nH]c3cc(OC)ccc3c12	4.1	-90.2*
COCCNC[C@H]1[C@H](c2ccccc2)[C@H](CO)N1c1nc(C)c(C)s1	7.0	-24.8
Cc1ccccc1-c1ccc2c(c1)O[C@@H](CN(C)Cc1ccncc1)[C@H](C)CN([C@H](C)CO)S2(=O)=O	3.6	-88.0*
CO[C@H]1CN(C)C(=O)c2cc(NC(=O)C3CCOCC3)ccc2OC[C@@H](C)N(CC2CC2)C[C@@H]1C	·	49.6
COC(=O)C[C@H]1CC[C@H]2[C@@H](COc3ccc(NC(=O)c4ccccc4OC)cc3C(=O)N2C)O1	1.2	1.5
C[C@@H]1CCCCO[C@H](CN(C)Cc2ccccc2)[C@H](C)CN([C@H](C)CO)C(=O)c2cc(NC(=O)Nc3ccc(C(F)(F)F)cc3)ccc2O1	21.8	-72.4
COCC#Cc1ccc([C@@H]2[C@@H](CO)N3CCCCN(Cc4ccccc4F)C[C@H]23)cc1	0.0	-62.6
OC[C@@H]1[C@H](c2ccc(-c3ccccc3)cc2)[C@H]2CN(CCC(F)(F)F)CCCCN12	3.3	-80.4*
SMILES	C diff HTS	Pf Dd2 growth
CO[C@@H]1CN(C)C(=O)c2cc(NC(=O)Nc3cccc(Cl)c3)ccc2OC[C@@H](C)NC[C@H]1C	·	-23.3
CO[C@H]1CN(C)C(=O)c2cc(NC(=O)NC(C)C)ccc2OC[C@@H](C)N(Cc2ccc(-c3ccccn3)cc2)C[C@H]1C	·	-25.7
C[C@@H]1CCCCO[C@@H](CN(C)C(=O)Nc2cccc3ccccc23)[C@H](C)CN([C@H](C)CO)C(=O)c2cc(NS(=O)(=O)c3ccccc3)ccc2O1	·	-41.3
CO[C@H](C(=O)N(C)C[C@H]1OCc2ccccc2-c2c(n(C)c3ccccc23)C(=O)N([C@H](C)CO)C[C@H]1C)c1ccccc1	3.8	100.3
COCC(=O)N1CC2(C1)CN(Cc1ccccc1Cl)[C@H](CO)c1[nH]c3cc(OC)ccc3c12	4.8	-45.9
C[C@@H]1CCCCO[C@H](CN(C)Cc2ccc(C(F)(F)F)cc2)[C@H](C)CN([C@H](C)CO)C(=O)c2cc(NC(=O)CCCN(C)C)ccc2O1	-1.9	-87.0*
C[C@@H]1CN([C@@H](C)CO)C(=O)c2c(c3ccccc3n2C)-c2ccccc2CO[C@@H]1CN(C)S(=O)(=O)c1ccc([N+](=O)[O-])cc1	-9.6	-77.2
C[C@@H]1CN([C@@H](C)CO)C(=O)c2cccc(NS(C)(=O)=O)c2O[C@H]1CN(C)Cc1ccc(-c2ccccc2)cc1	13.9	-32.0
C[C@H](CO)N1C[C@H](C)[C@H](CN(C)Cc2ccc(-c3ccccc3)cc2)Oc2c(NS(=O)(=O)c3ccccc3)cccc2C1=O	·	-3.0
C[C@@H]1CN([C@H](C)CO)C(=O)Cc2cc(NS(=O)(=O)c3ccc(F)cc3)ccc2O[C@@H]1CN(C)Cc1ccc(C(=O)Nc2ccccc2N)cc1	5.2	-77.7
C[C@H](CO)N1C[C@H](C)[C@@H](CN(C)Cc2ccccc2C(F)(F)F)OCc2cnnn2CCCC1=O	0.5	-15.7
Cc1ccc(-c2ccc(C3[C@H]4CNC[C@@H]3N4Cc3ccccc3F)cc2)cc1 (stereo partly drawn)	17.2	16.8
C[C@@H]1CCCCO[C@@H](CN(C)CC2CCCCC2)[C@@H](C)CN([C@@H](C)CO)C(=O)c2cc(NC(=O)Cc3ccccc3)ccc2O1	22.1	-49.3
CN1C(=O)c2cc(NC(=O)c3cccs3)ccc2OC[C@@H]2O[C@@H](CC(=O)N3CCCCC3)CC[C@@H]21	0.4	-17.5
C[C@@H]1CCCCO[C@H](CN(C)C(=O)Nc2ccc(C(F)(F)F)cc2)[C@@H](C)CN([C@@H](C)CO)C(=O)c2cc(NC(=O)Nc3ccc(C(F)(F)F)cc3)ccc2O1	3.5	-88.0*
C[C@@H]1CN([C@H](C)CO)C(=O)c2c(c3ccccc3n2C)-c2ccccc2CO[C@H]1CN(C)C(=O)[C@H](C)c1ccccc1	-0.1	-84.0*
C[C@@H]1CN([C@@H](C)CO)S(=O)(=O)c2ccc(-c3ccncc3)cc2O[C@H]1CN(C)Cc1ccc(Oc2ccccc2)cc1	14.2	-85.8*
COc1ccc2c3c(n(C)c2c1)[C@H](CO)N(C(=O)C1CCC1)CC31CCN(C(=O)Nc2cccc(F)c2)CC1	17.1	-64.5
CN(C)Cc1cn(CC[C@@H]2CC[C@H](NS(=O)(=O)c3ccccc3)[C@H](CO)O2)nn1	-1.5	·
